Among all 6,200 compounds or so, about 2,900 (47%) were called active. The set was probably picked from earlier hits. The list shows a part of the results. Values without a mark were called inactive. No stated cut-off is given here; in the data, active means inhibition above about 50%; inactive means the rest.

The inhibition is the change of the read-out against control, counted positive when it falls.

The test can be described thus: Mycobacterium tuberculosis growth inhibition, primary screen (AID 1259343). The note with it: inhibition: at 10 µM, stronger effect = higher value; outcome: 10 uM.
Take `C(#Cc1ccccc1)CN1CCN(C/C=C/c2ccccc2)CC1`: the inhibition is 80.2% (active).
As for `O=[N+]([O-])c1ccc(-c2nc(N=Nc3ccc(O)cc3)n[nH]2)cc1`, the figure is 84.3% (active); as for `Cc1nc2ccccn2c1C(=O)OCc1cc(-c2ccco2)on1`, 33.3%; as for `NC(=S)NN=Cc1ccc(Cl)cc1Cl`, 86% (active).
Next, `C(=Cc1nc2c(ccc3ccccc32)s1)c1ccc2c(c1)OCCO2`: 36.3%.
`ClC12CC3CC(C1)CC(c1nnc(-c4ccco4)o1)(C3)C2`: the inhibition is 12.4%.
Take `NC(=O)C1(N2CCCCC2)CCN(c2nc(-c3ccc(Cl)cc3Cl)cs2)CC1`: the inhibition is -20.2%.
`N#Cc1sc(-c2cccc(Cl)c2)cc1N`: the inhibition was 42.5%.
Next, `O=C(CSc1ncnc2c1nnn2Cc1ccccc1)OCc1ccccc1`: -35.2%; `COc1ccc(C(N)=S)cc1`: 68.6% (active); `CC(C)c1nc(CC(=O)N(C)Cc2ccc(C3CC3C)o2)cs1` (stereo not given): 83.2% (active).
As for `COc1ccccc1OCc1coc(-c2ccc(C)cc2C)n1`, the figure is 40.9%; as for `COCC(=O)Nc1nc2ccccc2n1C1CCCCC1`, 14.7%.
Next, `O=C(CCl)N1CCSC1c1ccccc1F` (stereo not given): 99.6% (active); `CCc1c(C)nc(-n2nc(C)cc2NC(=O)c2ccccc2SC)[nH]c1=O`: 100% (active); `COc1ccc2c(c1)CC(c1nc(Cc3ccc(F)cc3)no1)CO2` (stereo not given): 63.1% (active).
`O=C(Nn1cnc2ccccc21)c1ccccc1SC1CCS(=O)(=O)C1` (stereo not given): the inhibition is -8.68%.
Next, `O=C(NCC1CC1)N1Cc2ccccc2C(c2ccccc2)C1` (stereo not given): 8.6%; `CCNC(=O)NC(=O)C(C)Sc1nnc(Nc2ccc(C)cc2)s1` (stereo not given): 99.2% (active); `CC1(Oc2ccccc2-c2ccno2)CCN(Cc2ccc(-c3ccccc3)o2)C1` (stereo not given): 25.5%.
Next, `CSC(c1ccc(O)cc1)=[N+]1CCOCC1`: 99.3% (active); `Cc1cc(C2=NNC(=NCc3ccco3)SC2)c(C)n1Cc1ccco1`: -40.5%.
Next, `Cc1nc(-c2ccccn2)[nH]c(=O)c1CC(=O)N1CCc2ccccc2C1`: 67.7% (active); `C=CCNC(=S)Nc1ccc(SC(F)F)cc1`: 53.4% (active); `Cc1cc(NC(=O)C(C)C)n(-c2nc(C)c(C)c(=O)[nH]2)n1`: -18.6%.
For `COc1ccccc1C(=O)Nc1cc(C)nn1-c1nc(C)cc(=O)[nH]1`, the inhibition was 99.4% (active).
Next, `N#CC(C(=O)C1c2ccccc2-c2ccccc21)c1nc2ccccc2s1` (stereo not given): 33.3%.
Next, `CC(=O)N1CCC(NS(=O)(=O)c2ccc3c(c2)CCCC3)CC1`: 86.8% (active); `Cc1ccc(NCc2nsc(N(C)C)n2)c(F)c1`: 51% (active).
Next, `CCCCCCn1c(N2CCN(Cc3ccc(Cl)c(Cl)c3)CC2)nc2c1c(=O)[nH]c(=O)n2C`: 9.32%.

These data come from PubChem BioAssay AID1259343 (VanderVen Lab, College of Veterinary Medicine, Cornell …, 2017).
